Assay results published in PubChem BioAssay (EPA / NIEHS).
The source made the active and inactive calls. How the source made its calls: active means hit-call score of the fitted dose curve at least 0.9, where 1 is the maximum; inactive means score below 0.9.

Assays:
[1] = ATG_CRE_CIS: Attagene CIS-FACTORIAL HepG2 Assay for human cAMP Responsive Element (CRE) binding protein 3 (AID 2282926); settings: HepG2 CRE cis-reporter, Attagene multiplexed mRNA; actives raise or lower the signal
Outline: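 We dosed HepG2 cells bearing multiple cis-promoter reporter units for 24 h and measured reporter mRNA by RT-PCR with capillary electrophoresis detection. Bidirectional concentration-response fitting used DMSO as negative control.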

[2] = target: CCAAT/enhancer-binding protein beta (Homo sapiens) (UniProt P17676); test: ATG_C_EBP_CIS: Attagene CIS-FACTORIAL HepG2 Assay for human CCAAT/Enhancer Binding Protein (C/EBP) beta (AID 2282927); settings: HepG2 Attagene cis-factorial transcription factor reporter; actives raise or lower the signal
Outline: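 Following a 24 h incubation with test chemical, transfected HepG2 cells yielded RNA whose reporter transcripts were quantified by RT-PCR and fluorescent capillary electrophoresis, with DMSO serving as baseline for bidirectional fitting.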

[3] = ATG_CMV_CIS: Attagene CIS-FACTORIAL HepG2 Assay for human CMV (Internal Marker) (AID 2282928); settings: HepG2 CMV promoter reporter, transcription factor profiling; actives raise or lower the signal;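 further: endpoint acts as a background internal control marker rather than a target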
Outline: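 After transient transfection of HepG2 with reporter transcription units driven by cis-regulatory promoters, cells receive test chemical for 24 h. Labeled reporter amplicons, digested with HpaI, are sized and quantified by capillary electrophoresis against DMSO.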

[4] = ATG_DR4_LXR_CIS: Attagene CIS-FACTORIAL HepG2 Assay for human Liver X Receptor (LXR), DR4 submotif (AID 2282929); settings: HepG2 Attagene DR4 cis-reporter, mRNA transcription; actives raise or lower the signal
Outline: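 Readout: reporter transcript fluorescence after RT-PCR and capillary electrophoresis, fitted bidirectionally against DMSO controls. Human HepG2 liver cells carried transiently transfected multiplexed reporter constructs; endogenous transcription factor activity measured 24 h post-dosing.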

[5] = target: Aryl hydrocarbon receptor (Homo sapiens) (UniProt P35869); test: ATG_Ahr_CIS: Attagene CIS-FACTORIAL HepG2 Assay for human Aryl Hydrocarbon Receptor (Ahr) (AID 2282930); settings: HepG2 AhR cis-factorial reporter transcription; actives raise or lower the signal
Outline: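 Values derive from bidirectional fitting against DMSO negative control. Underlying signal: cis-element reporter mRNA in transiently transfected HepG2, harvested 24 h post-dose and measured by RT-PCR plus capillary electrophoresis.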

[6] = ATG_AP_1_CIS: Attagene CIS-FACTORIAL HepG2 Assay for human Activator Protein 1 (AP-1) (AID 2282931); settings: HepG2 Attagene cis-factorial AP-1 reporter mRNA; actives raise or lower the signal
Outline: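 Reporter transcripts were measured 24 h after dosing by RT-PCR and capillary electrophoresis of fluorescent fragments. Cells: HepG2 carrying transfected cis-regulated reporter constructs reading endogenous factor activity. Gain or loss fitted against DMSO.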

[7] = ATG_AP_2_CIS: Attagene CIS-FACTORIAL HepG2 Assay for human Activator Protein 2 (AP-2) (AID 2282932); settings: HepG2 AP-2 cis-reporter, Attagene transcription factor profiling; actives raise or lower the signal
Outline: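 HepG2 cells were transiently transfected with multiple cis-promoter reporter transcription units and dosed for 24 h. Reporter mRNA was measured by RT-PCR with capillary electrophoresis fluorescence; bidirectional fits relative to DMSO baseline.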

[8] = ATG_BRE_CIS: Attagene CIS-FACTORIAL HepG2 Assay for human Bone Morphogenetic Protein (BMP) Response Element (BRE) (AID 2282933); settings: HepG2 BMP response element reporter, Attagene transcription factor profiling; actives raise or lower the signal
Outline: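 Gain- or loss-of-signal was derived by bidirectional fitting against DMSO controls. The signal came from reporter mRNA, measured by RT-PCR and capillary electrophoresis, in HepG2 cells transiently carrying multiple reporter units and dosed for 24 h.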

[9] = target: Retinoic acid receptor alpha (Homo sapiens) (UniProt P10276); test: ATG_DR5_RAR_CIS: Attagene CIS-FACTORIAL HepG2 Assay for human Retinoic Acid Receptor Alpha (RARE), DR5 submotif (AID 2282934); settings: HepG2 Attagene cis-factorial RARE DR5 reporter, mRNA; actives raise or lower the signal
Outline: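 Endpoint fitted in both directions relative to DMSO as negative control. It reflects DR5 cis-element reporter mRNA induction in transiently transfected HepG2 cells, measured 24 h after dosing through RT-PCR and fluorescent capillary electrophoresis.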

[10] = target: Transcription factor E2F1 (Homo sapiens) (UniProt Q01094); test: ATG_E2F_CIS: Attagene CIS-FACTORIAL HepG2 Assay for human E2F Transcription Factor 1 (AID 2282935); settings: HepG2 Attagene cis-reporter, E2F reporter RNA transcripts; actives raise or lower the signal
Outline: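 HepG2 cells transiently transfected with multiplexed cis-element reporter units, dosed for 24 h. Reporter mRNA measured by RT-PCR, 6-FAM primer-extension labeling, HpaI digestion and capillary electrophoresis; bidirectional fit versus DMSO baseline.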

Measured: AC50

Sequence of Transcription factor E2F1 (Homo sapiens) (Q01094 whole entry, looked up): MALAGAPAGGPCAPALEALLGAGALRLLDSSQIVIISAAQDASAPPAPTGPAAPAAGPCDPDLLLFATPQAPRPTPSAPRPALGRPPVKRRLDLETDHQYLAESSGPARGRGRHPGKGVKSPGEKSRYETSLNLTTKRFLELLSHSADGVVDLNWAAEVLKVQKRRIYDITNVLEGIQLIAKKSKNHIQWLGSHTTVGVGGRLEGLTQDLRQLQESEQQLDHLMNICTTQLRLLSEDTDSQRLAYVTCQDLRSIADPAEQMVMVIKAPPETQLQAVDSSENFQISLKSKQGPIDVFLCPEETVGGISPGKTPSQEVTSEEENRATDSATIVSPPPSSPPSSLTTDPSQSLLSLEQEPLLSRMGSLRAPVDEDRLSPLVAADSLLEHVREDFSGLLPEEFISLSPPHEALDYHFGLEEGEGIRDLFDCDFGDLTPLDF
Sequence of Aryl hydrocarbon receptor (Homo sapiens) (P35869 whole entry, looked up): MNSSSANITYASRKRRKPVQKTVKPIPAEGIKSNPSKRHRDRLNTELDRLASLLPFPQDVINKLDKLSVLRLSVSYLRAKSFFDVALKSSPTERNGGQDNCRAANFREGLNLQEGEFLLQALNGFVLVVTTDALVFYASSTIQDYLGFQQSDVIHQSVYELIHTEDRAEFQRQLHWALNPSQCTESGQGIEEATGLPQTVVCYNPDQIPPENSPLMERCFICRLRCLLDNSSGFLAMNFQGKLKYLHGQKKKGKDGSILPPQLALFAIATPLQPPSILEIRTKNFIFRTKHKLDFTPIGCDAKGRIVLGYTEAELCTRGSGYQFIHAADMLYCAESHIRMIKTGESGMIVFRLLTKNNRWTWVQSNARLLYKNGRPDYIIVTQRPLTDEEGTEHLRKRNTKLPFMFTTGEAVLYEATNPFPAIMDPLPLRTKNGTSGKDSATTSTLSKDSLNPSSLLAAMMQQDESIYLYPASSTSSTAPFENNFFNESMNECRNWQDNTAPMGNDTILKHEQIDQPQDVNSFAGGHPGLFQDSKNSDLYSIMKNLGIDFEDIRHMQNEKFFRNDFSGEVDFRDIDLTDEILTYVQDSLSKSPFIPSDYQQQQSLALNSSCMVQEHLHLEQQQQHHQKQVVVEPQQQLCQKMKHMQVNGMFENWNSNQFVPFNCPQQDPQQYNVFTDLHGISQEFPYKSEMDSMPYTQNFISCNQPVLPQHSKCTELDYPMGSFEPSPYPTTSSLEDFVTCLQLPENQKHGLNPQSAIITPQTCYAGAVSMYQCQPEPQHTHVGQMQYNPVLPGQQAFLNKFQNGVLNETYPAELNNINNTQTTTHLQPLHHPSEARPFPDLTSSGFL
Sequence of CCAAT/enhancer-binding protein beta (Homo sapiens) (P17676 whole entry, looked up): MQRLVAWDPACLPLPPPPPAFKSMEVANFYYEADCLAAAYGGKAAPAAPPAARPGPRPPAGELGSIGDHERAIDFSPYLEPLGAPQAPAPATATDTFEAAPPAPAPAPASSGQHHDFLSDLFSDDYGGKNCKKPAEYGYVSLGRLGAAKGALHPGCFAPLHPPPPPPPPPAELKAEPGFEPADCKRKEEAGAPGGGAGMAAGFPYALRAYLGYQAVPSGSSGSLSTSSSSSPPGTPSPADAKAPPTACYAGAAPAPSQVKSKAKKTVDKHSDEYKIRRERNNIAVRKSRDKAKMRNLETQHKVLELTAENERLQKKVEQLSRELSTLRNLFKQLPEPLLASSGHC
Sequence of Retinoic acid receptor alpha (Homo sapiens) (P10276 whole entry, looked up): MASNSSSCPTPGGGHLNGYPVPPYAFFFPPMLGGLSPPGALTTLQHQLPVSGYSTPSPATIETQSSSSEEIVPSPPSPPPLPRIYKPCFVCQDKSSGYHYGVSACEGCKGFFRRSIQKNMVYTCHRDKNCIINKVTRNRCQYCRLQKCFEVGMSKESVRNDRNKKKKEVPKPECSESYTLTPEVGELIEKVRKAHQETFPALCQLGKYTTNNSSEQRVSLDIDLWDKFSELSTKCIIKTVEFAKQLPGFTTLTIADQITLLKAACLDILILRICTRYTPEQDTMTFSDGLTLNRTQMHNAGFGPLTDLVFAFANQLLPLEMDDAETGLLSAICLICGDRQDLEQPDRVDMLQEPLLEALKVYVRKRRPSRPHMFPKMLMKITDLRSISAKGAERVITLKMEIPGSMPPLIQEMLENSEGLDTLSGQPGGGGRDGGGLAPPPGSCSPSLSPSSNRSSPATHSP

CC(CN1c2ccccc2Sc2ccccc21)N(C)C (configuration not stated)
active: [4] 33.4 µM | [7] 40.6 µM | [10] 33.4 µM
inactive: all other assays above

COc1ccc(Cl)cc1C
active: [5] 36.9 µM
inactive: all other assays above

O=C(O)c1cn(-c2ccc(F)cc2)c2cc(N3CCNCC3)c(F)cc2c1=O
inactive: all assays above

O=C(O)CCCCCCCC(=O)O
not listed: [9]
inactive: all other assays above

FC1(F)C(F)(F)C(F)(F)C2(F)C(F)(C1(F)F)C(F)(F)C(F)(F)C1(F)C(F)(F)C(F)(F)C(F)(F)C(F)(F)C12F (configuration not stated)
not listed: [9]
inactive: all other assays above

O=S(=O)(O)c1cccc2c(S(=O)(=O)O)cccc12
inactive: all assays above

CCCCCCCCCCCCN(CCCCCCCCCCCC)CCCCCCCCCCCC
not listed: [9]
inactive: all other assays above

CC1CCC(C(C)(C)O)CC1 (configuration not stated)
not listed: [9]
inactive: all other assays above

CCCCOCCOCCOCCOCCO
not listed: [9]
inactive: all other assays above

O=S(=O)(O)c1ccc(O)c2ncccc12
active: [5] 37.5 µM
not listed: [9]
inactive: all other assays above

COCCOCCOCCOCCOCCO
not listed: [9]
inactive: all other assays above

CCCC(=O)OCCC(C)CCC=C(C)C (configuration not stated)
inactive: all assays above

CCCCCCCCCCCCCCCC(=O)OC[C@H](O)[C@H]1OC(=O)C(O)=C1O
active: [1] 29.3 µM | [2] 67.7 µM | [4] 76.2 µM | [5] 78 µM | [8] 9.68 µM
inactive: [3] | [6] | [7] | [10]
